From the supplement of paper PMC11732987, “Enantioselective OTUD7B fragment discovery through chemoproteomics screening and high-throughput optimisation” (Communications Chemistry, 2025)

Tests used:
Experiment in all cases: log2 ratio of Biotin-Ahx-Ub-VS probe labelling (fragment/DMSO); higher = less target engagement (more negative = stronger competition), active = hit call of the paper (q ≤ 0.05, log2 ratio ≤ -1)
Conditions in all cases: compound concentration: 200 uM; treatment time: 3 h
USP34 = USP34 (UniProt Q70CQ2)
Sequence of USP34 (Q70CQ2 whole entry, the tested form may be a part): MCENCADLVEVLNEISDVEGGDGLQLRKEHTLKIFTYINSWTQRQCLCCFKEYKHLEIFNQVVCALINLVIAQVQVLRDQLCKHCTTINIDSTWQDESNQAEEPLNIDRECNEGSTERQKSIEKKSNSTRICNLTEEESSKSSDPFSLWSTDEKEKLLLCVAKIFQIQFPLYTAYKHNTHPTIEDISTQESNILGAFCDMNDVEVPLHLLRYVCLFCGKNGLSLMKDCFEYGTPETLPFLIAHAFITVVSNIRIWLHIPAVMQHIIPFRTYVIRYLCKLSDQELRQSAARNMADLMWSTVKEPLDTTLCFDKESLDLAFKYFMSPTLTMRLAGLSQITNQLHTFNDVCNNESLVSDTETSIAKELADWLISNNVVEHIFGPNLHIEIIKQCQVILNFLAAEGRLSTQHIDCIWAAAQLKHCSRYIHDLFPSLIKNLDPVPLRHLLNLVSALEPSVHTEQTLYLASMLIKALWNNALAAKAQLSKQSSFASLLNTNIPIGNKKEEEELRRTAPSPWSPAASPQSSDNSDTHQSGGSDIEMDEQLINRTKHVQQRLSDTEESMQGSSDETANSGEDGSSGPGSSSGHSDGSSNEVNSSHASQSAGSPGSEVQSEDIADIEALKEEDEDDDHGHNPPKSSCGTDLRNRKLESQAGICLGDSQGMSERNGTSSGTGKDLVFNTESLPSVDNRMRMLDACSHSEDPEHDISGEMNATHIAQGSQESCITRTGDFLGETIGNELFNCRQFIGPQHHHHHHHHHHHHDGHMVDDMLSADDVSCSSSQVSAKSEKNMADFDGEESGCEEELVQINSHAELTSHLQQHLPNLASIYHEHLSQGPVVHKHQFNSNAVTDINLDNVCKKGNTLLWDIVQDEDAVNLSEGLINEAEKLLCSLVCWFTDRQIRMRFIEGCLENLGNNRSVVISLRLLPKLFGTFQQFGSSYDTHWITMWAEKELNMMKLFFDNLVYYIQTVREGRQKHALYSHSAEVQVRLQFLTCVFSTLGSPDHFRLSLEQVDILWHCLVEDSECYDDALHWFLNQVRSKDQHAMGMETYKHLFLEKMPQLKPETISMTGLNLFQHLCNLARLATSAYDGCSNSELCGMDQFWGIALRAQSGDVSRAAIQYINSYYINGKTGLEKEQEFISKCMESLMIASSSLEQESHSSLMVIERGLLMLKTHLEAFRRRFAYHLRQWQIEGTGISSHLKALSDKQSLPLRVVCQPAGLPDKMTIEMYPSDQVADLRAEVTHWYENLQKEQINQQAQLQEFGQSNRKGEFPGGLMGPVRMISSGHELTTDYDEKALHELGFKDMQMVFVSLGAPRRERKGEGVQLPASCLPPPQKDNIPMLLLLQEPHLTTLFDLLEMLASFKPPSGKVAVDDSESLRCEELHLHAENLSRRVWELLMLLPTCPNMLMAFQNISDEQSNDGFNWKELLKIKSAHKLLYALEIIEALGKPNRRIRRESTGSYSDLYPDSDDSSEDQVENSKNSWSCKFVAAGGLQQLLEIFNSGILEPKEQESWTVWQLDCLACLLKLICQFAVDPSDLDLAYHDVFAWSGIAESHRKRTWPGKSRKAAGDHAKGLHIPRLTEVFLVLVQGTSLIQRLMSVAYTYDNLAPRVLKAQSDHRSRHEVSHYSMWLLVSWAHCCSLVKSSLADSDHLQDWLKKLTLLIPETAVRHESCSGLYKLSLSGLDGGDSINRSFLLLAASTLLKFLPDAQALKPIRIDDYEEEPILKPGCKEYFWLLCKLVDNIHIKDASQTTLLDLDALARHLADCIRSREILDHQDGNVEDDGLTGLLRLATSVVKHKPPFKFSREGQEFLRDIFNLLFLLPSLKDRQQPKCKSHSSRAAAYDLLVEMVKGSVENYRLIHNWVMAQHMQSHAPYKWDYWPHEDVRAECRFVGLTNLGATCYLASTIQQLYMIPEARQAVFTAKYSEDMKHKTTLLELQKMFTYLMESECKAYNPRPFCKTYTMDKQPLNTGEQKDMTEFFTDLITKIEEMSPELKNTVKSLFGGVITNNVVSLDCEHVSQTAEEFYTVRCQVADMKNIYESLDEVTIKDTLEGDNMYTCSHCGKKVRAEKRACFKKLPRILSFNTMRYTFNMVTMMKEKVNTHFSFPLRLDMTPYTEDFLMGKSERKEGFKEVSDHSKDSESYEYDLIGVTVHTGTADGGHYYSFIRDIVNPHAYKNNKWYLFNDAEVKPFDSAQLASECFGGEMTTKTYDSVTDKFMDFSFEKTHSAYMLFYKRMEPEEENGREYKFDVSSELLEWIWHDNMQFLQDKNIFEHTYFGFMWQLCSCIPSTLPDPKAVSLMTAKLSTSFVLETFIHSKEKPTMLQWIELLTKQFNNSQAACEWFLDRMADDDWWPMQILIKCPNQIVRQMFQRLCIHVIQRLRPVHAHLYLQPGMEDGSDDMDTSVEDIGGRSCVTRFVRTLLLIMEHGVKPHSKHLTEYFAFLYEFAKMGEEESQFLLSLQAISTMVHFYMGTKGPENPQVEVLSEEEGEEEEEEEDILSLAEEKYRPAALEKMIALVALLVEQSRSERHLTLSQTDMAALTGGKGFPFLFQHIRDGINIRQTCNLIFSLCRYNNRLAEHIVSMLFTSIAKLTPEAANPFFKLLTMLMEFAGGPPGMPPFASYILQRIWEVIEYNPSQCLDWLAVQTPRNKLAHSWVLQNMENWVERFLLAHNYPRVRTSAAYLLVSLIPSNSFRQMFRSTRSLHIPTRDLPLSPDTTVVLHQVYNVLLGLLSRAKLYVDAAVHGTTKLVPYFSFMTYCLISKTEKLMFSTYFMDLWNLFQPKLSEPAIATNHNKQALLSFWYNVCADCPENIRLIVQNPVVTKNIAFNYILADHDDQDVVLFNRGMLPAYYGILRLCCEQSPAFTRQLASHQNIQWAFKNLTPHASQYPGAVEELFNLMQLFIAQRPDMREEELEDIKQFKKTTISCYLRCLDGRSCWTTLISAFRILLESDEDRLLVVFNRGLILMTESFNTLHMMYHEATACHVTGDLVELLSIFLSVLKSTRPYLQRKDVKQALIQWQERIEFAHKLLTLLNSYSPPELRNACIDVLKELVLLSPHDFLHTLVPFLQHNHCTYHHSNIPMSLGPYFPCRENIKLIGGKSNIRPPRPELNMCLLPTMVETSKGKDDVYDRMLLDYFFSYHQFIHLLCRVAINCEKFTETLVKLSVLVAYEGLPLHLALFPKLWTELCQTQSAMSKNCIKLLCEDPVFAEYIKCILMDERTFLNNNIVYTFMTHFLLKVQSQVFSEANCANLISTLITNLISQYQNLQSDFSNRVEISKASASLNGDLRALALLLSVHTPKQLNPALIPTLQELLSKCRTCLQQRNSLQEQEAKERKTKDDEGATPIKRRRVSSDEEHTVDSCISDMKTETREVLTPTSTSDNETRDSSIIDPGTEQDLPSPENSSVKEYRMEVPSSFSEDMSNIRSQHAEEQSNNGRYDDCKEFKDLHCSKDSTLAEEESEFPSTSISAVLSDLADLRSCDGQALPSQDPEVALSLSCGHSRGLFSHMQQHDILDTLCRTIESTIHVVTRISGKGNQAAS
Method in brief: (§1)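 HEK293T lysate (495 µg per sample, in Tris/CHAPS/IGEPAL buffer with protease inhibitors) was treated in triplicate with fragment at 200 µM or with DMSO for 3 h. It was then treated with Biotin-Ahx-Ub-VS (0.5 µM final) for 1 h. Labelled DUBs were NeutrAvidin-enriched, digested with LysC and trypsin, and run by diaPASEF LC-MS/MS. Spectronaut label-free quantities were global-median-normalised. Values are average log2 ratios fragment/DMSO by unpaired t-test, using proteins with ≥2 unique peptides.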

USP36 = molecular target: T1, USP36 (UniProt Q9P275)
T1 sequence (whole entry): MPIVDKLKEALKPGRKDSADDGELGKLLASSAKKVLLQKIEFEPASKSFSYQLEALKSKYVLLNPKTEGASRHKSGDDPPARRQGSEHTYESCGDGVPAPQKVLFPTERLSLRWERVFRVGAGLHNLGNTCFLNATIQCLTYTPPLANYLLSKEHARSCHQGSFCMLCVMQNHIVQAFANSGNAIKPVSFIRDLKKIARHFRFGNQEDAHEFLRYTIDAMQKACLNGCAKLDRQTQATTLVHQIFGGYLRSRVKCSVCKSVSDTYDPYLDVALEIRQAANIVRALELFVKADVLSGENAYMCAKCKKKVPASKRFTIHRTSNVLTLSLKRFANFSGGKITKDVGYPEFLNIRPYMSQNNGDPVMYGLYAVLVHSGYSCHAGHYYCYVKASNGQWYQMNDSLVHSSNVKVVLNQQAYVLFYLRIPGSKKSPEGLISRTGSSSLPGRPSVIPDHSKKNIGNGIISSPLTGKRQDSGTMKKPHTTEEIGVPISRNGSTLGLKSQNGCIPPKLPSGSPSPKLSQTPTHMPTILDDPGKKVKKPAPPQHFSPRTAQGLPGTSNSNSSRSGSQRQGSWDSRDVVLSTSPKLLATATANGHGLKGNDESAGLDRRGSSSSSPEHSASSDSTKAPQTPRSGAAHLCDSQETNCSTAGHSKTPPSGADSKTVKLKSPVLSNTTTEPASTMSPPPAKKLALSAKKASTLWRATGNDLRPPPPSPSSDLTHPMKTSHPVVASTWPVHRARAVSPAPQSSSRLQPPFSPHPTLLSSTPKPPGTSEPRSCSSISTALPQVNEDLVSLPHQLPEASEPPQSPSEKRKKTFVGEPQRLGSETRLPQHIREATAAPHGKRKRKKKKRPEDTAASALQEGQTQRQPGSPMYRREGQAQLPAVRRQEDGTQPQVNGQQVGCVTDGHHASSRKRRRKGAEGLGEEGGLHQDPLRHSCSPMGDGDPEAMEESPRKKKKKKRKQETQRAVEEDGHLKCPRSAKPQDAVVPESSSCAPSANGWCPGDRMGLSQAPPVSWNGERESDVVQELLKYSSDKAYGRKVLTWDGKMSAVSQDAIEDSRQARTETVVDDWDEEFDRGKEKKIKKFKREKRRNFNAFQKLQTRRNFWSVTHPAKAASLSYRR
Method in brief: as §1

USP38 = molecular target: T2, USP38 (UniProt Q8NB14)
T2 sequence (whole entry): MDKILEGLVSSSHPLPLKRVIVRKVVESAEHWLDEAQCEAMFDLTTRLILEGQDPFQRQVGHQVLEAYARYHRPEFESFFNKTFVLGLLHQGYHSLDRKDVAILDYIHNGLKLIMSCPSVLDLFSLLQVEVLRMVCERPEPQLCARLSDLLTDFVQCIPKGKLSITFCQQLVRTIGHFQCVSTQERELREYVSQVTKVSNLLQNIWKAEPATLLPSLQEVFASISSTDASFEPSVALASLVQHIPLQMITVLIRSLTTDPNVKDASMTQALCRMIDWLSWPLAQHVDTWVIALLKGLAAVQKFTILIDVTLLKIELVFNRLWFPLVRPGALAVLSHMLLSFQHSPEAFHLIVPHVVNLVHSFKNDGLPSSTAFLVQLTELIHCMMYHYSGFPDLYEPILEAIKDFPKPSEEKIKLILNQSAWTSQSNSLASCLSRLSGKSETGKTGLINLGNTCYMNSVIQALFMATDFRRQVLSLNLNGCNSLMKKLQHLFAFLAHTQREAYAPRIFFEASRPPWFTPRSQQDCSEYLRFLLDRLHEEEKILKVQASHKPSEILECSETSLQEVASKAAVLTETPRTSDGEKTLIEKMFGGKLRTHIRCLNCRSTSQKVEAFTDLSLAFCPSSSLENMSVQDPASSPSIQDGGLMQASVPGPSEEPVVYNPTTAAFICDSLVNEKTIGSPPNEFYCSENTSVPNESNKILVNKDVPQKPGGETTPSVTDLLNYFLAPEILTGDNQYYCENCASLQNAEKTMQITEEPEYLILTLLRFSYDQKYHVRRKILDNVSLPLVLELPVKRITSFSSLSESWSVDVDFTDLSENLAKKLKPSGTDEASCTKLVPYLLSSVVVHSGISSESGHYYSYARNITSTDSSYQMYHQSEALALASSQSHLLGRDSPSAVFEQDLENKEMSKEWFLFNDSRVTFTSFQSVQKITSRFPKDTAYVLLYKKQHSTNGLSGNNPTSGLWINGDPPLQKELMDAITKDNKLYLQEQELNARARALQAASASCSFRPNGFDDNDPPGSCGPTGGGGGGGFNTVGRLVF
Method in brief: as §1

USP39 = molecular target: T3, USP39 (UniProt Q53GS9)
T3 sequence (whole entry): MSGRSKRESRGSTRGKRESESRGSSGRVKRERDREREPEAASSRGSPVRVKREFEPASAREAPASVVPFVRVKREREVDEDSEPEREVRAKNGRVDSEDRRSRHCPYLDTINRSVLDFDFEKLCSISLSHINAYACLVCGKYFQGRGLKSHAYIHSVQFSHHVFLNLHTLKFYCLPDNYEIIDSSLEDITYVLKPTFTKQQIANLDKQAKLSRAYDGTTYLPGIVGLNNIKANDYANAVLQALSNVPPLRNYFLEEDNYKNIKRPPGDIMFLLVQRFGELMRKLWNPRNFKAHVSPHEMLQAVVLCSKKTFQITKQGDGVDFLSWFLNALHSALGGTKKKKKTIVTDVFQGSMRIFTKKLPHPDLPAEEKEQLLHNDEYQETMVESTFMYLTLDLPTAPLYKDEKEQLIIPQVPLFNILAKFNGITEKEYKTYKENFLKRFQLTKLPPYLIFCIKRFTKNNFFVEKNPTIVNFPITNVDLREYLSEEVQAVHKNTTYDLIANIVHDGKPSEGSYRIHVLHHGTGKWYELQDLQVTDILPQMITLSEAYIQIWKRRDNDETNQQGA
Method in brief: as §1

USP4 = molecular target: T4, USP4 (UniProt Q13107)
T4 sequence (whole entry): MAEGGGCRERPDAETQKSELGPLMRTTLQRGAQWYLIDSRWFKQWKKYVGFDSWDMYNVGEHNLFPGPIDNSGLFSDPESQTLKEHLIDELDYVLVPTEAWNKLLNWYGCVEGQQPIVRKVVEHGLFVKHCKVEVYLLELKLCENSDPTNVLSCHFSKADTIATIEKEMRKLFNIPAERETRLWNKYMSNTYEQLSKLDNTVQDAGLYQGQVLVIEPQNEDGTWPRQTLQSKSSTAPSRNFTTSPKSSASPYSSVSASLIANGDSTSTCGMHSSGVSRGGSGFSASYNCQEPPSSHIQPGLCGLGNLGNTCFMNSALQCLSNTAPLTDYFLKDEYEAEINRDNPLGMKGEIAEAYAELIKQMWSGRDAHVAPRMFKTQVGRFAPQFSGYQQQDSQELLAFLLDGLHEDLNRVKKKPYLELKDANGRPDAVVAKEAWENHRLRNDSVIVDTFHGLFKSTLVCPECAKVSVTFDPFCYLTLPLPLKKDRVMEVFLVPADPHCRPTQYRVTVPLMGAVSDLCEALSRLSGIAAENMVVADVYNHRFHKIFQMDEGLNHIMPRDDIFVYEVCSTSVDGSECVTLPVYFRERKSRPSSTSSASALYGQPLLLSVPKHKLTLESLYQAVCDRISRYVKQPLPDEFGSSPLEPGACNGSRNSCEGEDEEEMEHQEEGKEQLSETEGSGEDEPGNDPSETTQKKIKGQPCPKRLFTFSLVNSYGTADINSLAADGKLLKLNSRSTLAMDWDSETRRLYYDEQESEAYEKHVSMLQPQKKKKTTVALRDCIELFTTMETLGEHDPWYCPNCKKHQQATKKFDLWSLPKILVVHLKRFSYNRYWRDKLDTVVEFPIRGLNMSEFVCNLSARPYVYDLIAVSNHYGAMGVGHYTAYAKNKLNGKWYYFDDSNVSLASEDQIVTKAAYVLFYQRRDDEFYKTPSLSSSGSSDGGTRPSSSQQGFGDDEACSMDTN
Method in brief: as §1

Measured: log2 ratio of Biotin-Ahx-Ub-VS probe labelling

O=C(CCl)NCCC1COCCO1 (stereo not given)
inactive: USP34 -0.0886 | USP36 -0.0548 | USP38 -0.0125 | USP39 0.0236 | USP4 -0.00705
